Source: PubChem BioAssay (several laboratories)
NRP1-CendR mod = modulators of CendR peptide binding to human neuropilin-1. O14786. FAM-RPARPAR peptide binding to NRP-1, fluorescence polarization. inhibition, % at 25 µM. 360,000 tested, 0.85% active. AID 602438;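 active = inhibition or corrected inhibition above about 18%, plus a signal ratio from 0.5 to 1.5, limit read from the data, passing the limit was not always enough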
Target sequence (O14786 whole entry, looked up): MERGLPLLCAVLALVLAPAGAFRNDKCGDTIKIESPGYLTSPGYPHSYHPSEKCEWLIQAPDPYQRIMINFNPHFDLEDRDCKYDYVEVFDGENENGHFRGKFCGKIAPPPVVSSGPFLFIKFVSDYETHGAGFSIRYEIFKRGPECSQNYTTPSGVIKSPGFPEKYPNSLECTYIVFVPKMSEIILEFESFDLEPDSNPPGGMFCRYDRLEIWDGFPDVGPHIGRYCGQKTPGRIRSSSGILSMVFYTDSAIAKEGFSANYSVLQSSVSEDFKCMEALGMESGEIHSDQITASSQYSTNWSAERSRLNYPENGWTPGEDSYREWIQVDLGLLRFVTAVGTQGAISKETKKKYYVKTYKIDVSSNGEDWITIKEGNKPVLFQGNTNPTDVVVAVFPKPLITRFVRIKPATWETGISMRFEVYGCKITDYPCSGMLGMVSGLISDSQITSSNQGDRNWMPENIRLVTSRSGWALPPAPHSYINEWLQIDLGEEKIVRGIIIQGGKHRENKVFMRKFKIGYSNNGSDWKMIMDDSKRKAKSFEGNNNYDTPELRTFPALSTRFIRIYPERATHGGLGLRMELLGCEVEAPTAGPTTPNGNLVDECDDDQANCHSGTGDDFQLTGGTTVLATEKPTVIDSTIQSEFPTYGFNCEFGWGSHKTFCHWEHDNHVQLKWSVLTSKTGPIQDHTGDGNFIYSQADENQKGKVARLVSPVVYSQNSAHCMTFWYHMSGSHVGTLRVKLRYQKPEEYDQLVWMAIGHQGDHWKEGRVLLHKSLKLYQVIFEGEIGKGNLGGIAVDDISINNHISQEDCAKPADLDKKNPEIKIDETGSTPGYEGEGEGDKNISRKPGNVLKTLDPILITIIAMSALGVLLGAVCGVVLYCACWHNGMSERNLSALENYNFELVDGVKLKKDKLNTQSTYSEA
ABCB6 inh 2 = blocks the human ABCB6 transporter; AID 602162; fluorescence ratio to DMSO, % at 10 µM; 360,000 tested, 0.19% active; K562-ABCB6 porphyrin accumulation, flow cytometry, 1 h; hits give low values;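 active = fluorescence ratio to DMSO below 75%, the collection mean minus 3 SD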;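 also: signal is porphyrin accumulated inside mitochondria; 100% equals median channel fluorescence of DMSO control wells; lower ratio means ABCB6 inhibition with less porphyrin fluorescence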
ARNT TACC3 PPI = disruptors of human ARNT/TACC3 interaction | inhibition, % at 9.99 µM | 390,000 tested, 0.66% active | AlphaScreen His-ARNT PAS-B/GST-TACC3 binding, luminescence; TACC3 fragment carries E629A point mutation | Q9Y6A5;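 active = mean inhibition of replicates at least 50% and at least half of replicates each reaching 50%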;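 also: 0% = complete ARNT plus TACC3 wells and 100% = ARNT alone without TACC3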
GSIS activator = primary screen for activators of insulin secretion dependent on glucose, INS-1E cells, GLuc reporter luminescence; INS-1E GLuc reporter insulin secretion, 2-3 h; 370,000 tested, 0.61% active; activation, % at 16.6 µM; AID 743287;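 active = lowest replicate activation of at least 40%, so every replicate reaches that level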;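 also: 0% = median of neutral control wells and 100% = median of IBMX positive control wells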
hiPSC survival = increases survival of single human iPS cells. hiPSC single-cell survival, ATPlite luminescence; 100% = ROCK inhibitor wells, 0% = DMSO. survival enhancement, % at 20 µM. 360,000 tested, 0.044% active. AID 602274; in the data active = survival enhancement above about 18%;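 also: cells exposed to compounds for 16 hours before the ATP read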
Numbers without * were called inactive; . = no result shown; + = active, no number. Sampled rows, rich in hits. Any-hit rate of the full collection: about 1.8%.

SMILES | NRP1-CendR mod | ABCB6 inh 2 | ARNT TACC3 PPI | GSIS activator | hiPSC survival
CC1CC1C(=O)Nc1nc(-c2ccccn2)cs1 (centres undefined) | 10.2 | 97.0 | 61.7* | . | 8.5
O=C(N/N=C/c1cc(O)ccc1Br)c1cccnc1 | -11.4 | 109.0 | 85.3* | 5.1 | -0.3
CC(=NNc1nc2ccccc2o1)c1cc2ccccc2cn1 | 3.8 | 273.0 | 5.0 | 0.5 | -2.6
O=C(COc1ccccc1)Nc1sc2c(c1C(=O)NCc1cccnc1)CCCC2 | -20.3 | 91.0 | 1.5 | 92.3* | 10.0
CCCCSc1nc2[nH]ncc2c(=O)[nH]1 | -3.8 | 95.0 | 4.0 | 68.9* | 1.9
COc1cc(C(F)(F)F)c(C(=O)NCc2cccc(Cl)c2)cn1 | -3.1 | 95.0 | -7.6 | 48.3* | -0.1
COc1ccccc1NS(=O)(=O)c1cc(NC(=O)CNC(=O)c2ccccc2)ccc1C | -6.8 | 95.0 | 0.8 | 32.1 | -1.0
COc1ccc(C2CC(c3ccccc3)=NN2c2ccc(S(N)(=O)=O)cc2)cc1OC (centres undefined) | 3.9 | 89.0 | -19.0 | 4.4 | 4.9
CCOC(=O)c1[nH]c2ccc(OC)cc2c1NC(=O)/C=C/c1ccc2c(c1)OCO2 | -3.1 | 98.0 | -3.0 | 65.6* | 0.1
CC(=O)NCCc1nc2ccccc2n1CCOc1ccccc1 | -1.9 | 94.0 | -11.0 | 21.3 | 0.1
N#Cc1ccsc1NC(=O)c1ccc2ncsc2c1 | -142.6 | 96.0 | . | . | -1.0
CCc1cnc(N2[C@@H](C#N)[C@@H](c3ccc(-c4cccc(F)c4)cc3)[C@@H]2CO)s1 | . | . | 1.7 | -4.6 | .
COc1cccc(NC(=O)Nc2ccc3c(c2)C(=O)N(C)[C@H]2CC[C@H](CC(=O)NCCc4ccccc4)O[C@H]2CO3)c1 | . | . | 21.5 | -1.6 | .
Cc1noc(C)c1NC(=O)N(C)C[C@@H]1OCCCC[C@H](C)Oc2ccc(NC(=O)Nc3ccccc3)cc2C(=O)N([C@@H](C)CO)C[C@H]1C | . | . | . | -2.2 | .
CC1(C(=O)NS(=O)(=O)c2ccc(Cl)cc2)CCN1C(=O)Cc1ccccc1 (centres undefined) | 0.5 | 103.0 | . | -2.3 | -2.6
Oc1cccc2ccc(Nc3ccccn3)nc12 | -15.8 | 101.0 | 64.4* | . | -1.8
O=C(N/N=C/c1cc(Br)c(O)c(Br)c1O)c1cccnc1 | -14.2 | 97.0 | 70.3* | -8.1 | 0.3
CCCNC(=O)N(C)C[C@@H]1Oc2ncc(C3=CCCCC3)cc2C(=O)N([C@@H](C)CO)C[C@H]1C | . | . | . | -18.4 | .
Cc1ccc(N2C(=O)[C@@H]3[C@H](C2=O)C2c4ccccc4C=CN2[C@@H]3C(=O)c2ccco2)c(C)c1 (some centres undefined) | -24.9 | 118.0 | 45.1* | 4.2 | -3.1
CN(C)c1ccc(C=C2C(=O)OC(C)(C(C)(C)C)OC2=O)cc1 (centres undefined) | -25.2 | 104.0 | + | . | 0.1
COc1ccc2c3c(n(C)c2c1)[C@H](CO)N(CC1CCOCC1)CC31CN(CC2CCOCC2)C1 | . | . | . | 22.5 | .
O=C(Nc1ccccc1Cl)NC1(C(=O)NCC2CCCO2)CCCCC1 (centres undefined) | 8.8 | 96.0 | -0.9 | 8.0 | -0.5
COc1ccc(S(=O)(=O)Nc2ccc3c(c2)C(=O)N([C@H](C)CO)C[C@H](C)[C@@H](CN(C)C(=O)CCC(F)(F)F)OCCCC[C@@H](C)O3)cc1 | . | . | 0.2 | -1.2 | .
Cc1ccc(F)cc1C(=O)N1CCCCC1c1cc(C(=O)NCc2ccccc2)no1 (centres undefined) | 21.6* | 96.0 | . | -16.9 | -1.8
CNC[C@H]1OCCCC[C@@H](C)Oc2ccc(NS(=O)(=O)c3ccc(C)cc3)cc2C(=O)N([C@H](C)CO)C[C@H]1C | . | . | -3.0 | 15.1 | .
SMILES | NRP1-CendR mod | ABCB6 inh 2 | ARNT TACC3 PPI | GSIS activator | hiPSC survival
C=CCn1c(SCC(=O)N2CC(=O)Nc3ccccc32)nc2scc(-c3ccccc3)c2c1=O | -3.2 | 109.0 | . | -4.9 | 2.0
CC(C)NC(=O)N(C)C[C@H]1Oc2c(NC(=O)Cn3cnnn3)cccc2C(=O)N([C@H](C)CO)C[C@@H]1C | . | . | . | -4.0 | .
COC(=O)c1cccc(NC(=S)NCc2ccc(F)cc2)c1 | 46.0* | 97.0 | -1.2 | 2.6 | -1.9
COc1ccc2c3c([nH]c2c1)[C@H](CO)N(Cc1ccc(Cl)cc1)CC31CCN(Cc2ccccc2)CC1 | . | . | . | 5.7 | .
CCC(=O)NC(c1cccs1)c1cc(Cl)c2cccnc2c1O (centres undefined) | 12.9 | 98.0 | 4.3 | 3.5 | 0.5
O=c1c(C=NCCCn2ccnc2)c(-c2ccccc2)[nH]n1-c1nc2ccccc2s1 | -4.0 | 89.0 | 53.7* | . | 0.4
O=C1CCCCn2cc(nn2)COC[C@@H](c2ccccc2)N1 | . | . | . | 17.4 | .
COc1ccc2c3c([nH]c2c1)[C@@H](CO)N(C(=O)C1CCOCC1)CC31CCN(C(=O)NC(C)C)CC1 | . | . | . | 8.4 | .
CCCCCCCCCCn1c2c(c(=N)c3c1CCC3)CCC2 | 6.9 | 89.0 | -1.5 | 338.7* | -5.3
Oc1ccc(/C=N/NC(=S)Nc2cccnc2)c(O)c1O | -41.9 | 93.0 | 63.6* | 6.8 | 0.5
CCC(c1nnc(SCC(=O)Nc2ccc(N3CCOCC3)cc2)n1Cc1ccccc1)N(C)C (centres undefined) | 26.6* | 91.0 | 14.9 | -5.0 | -0.3
N#Cc1ccc(-c2ccc([C@H]3[C@@H](CO)N4CCCCN(S(=O)(=O)c5ccccc5)C[C@@H]34)cc2)cc1 | . | . | -9.3 | -3.9 | .
COc1cccc(NC(=O)N(C)C[C@@H]2Oc3ncc(/C=C/c4ccccc4)cc3C(=O)N([C@H](C)CO)C[C@H]2C)c1 | . | . | 16.4 | -19.6 | .
CCN(CC)C(=O)CSc1nnc(-c2cnccn2)n1-c1ccccc1 | -8.6 | 98.0 | -0.5 | . | 0.8
Cn1cccc1C1Nc2ccccc2NC2=C1C(=O)CC(C)(C)C2 (centres undefined) | 22.2* | 150.0 | . | . | 0.0
Cc1noc(C)c1S(=O)(=O)N(C)C[C@@H]1Oc2ccc(NC(=O)NC3CCCCC3)cc2CC(=O)N([C@H](C)CO)C[C@H]1C | . | . | 11.5 | 8.7 | .
CSc1nsc(SCC(=O)Nc2ccc(O)c(C(=O)O)c2)n1 | -2.5 | 101.0 | . | 40.4* | -0.4
C[C@H](CO)N1C[C@H](C)[C@H](CN(C)CC2CCCCC2)Oc2c(NC(=O)C3CC3)cccc2C1=O | . | . | 4.7 | 7.1 | .
Cc1ccccc1OCC1Cc2c(nc(N)c(C#N)c2N)O1 (centres undefined) | 52.6* | 117.0 | -7.4 | . | -0.4
CC(C)[C@H](NC(=O)c1ccccc1Cl)C(=O)Nc1nc(-c2ccccn2)cs1 | -10.6 | 87.0 | 57.7* | 1.6 | 0.4
CC=Cc1ccc2n(c1=O)C[C@@H]1[C@@H](CO)[C@H](C(=O)NC3CCC3)[C@H]2N1S(=O)(=O)c1cn(C)cn1 (mixture of isomers) | . | . | 5.0 | 10.9 | .
NC(=O)C1CCN(C(=O)CCNS(=O)(=O)c2ccccc2F)CC1 | 6.8 | 106.0 | 3.9 | 47.9* | -0.2
COc1ccc(/C=C/C(=O)OCC(=O)Nc2ccc3c(c2)OCO3)cc1 | 21.4* | 95.0 | -5.4 | 45.5 | -0.1
